Test results as given in PubChem BioAssay.
Unmarked numbers belong to inactive results. Entries that show only a call come without a potency. For some assays here: Potency and affinity values are given separately. Calls of active or inactive are those of the source. Unless noted, how the calls were made is not given here.

Key:
[1] = antimalarial activity against Dd2 strain (AID 2302;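 active means growth inhibition above 50% at the single 2 µM test dose, taken to imply half-maximal potency below 2 µM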); details: P. falciparum Dd2 in RBCs, LDH growth readout, 72 h; at 2 µM; hits give high values
[2] = HepG2 cytotoxicity, primary screen, cytotoxicity control for P. falciparum antimalarial project, cell-based, ATP luminescence (AID 2303;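 active means inhibition above 50%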); details: HepG2 viability, 24-48 h, at 10 µM, hits give high values
[3] = molecular target: L-lactate dehydrogenase (Plasmodium falciparum (isolate CDC / Honduras)) (UniProt Q27743); assay: PfLDH activity inhibition – cell lysate, 3D7 strain, counter-screen for P. falciparum growth inhibition project (AID 2304); details: P. falciparum 3D7 crude extract, LDH APAD/NBT absorbance; at 2 µM; hits give high values
[4] = inhibition of 3D7 malaria parasite growth – strain 3D7 (AID 2306); details: P. falciparum 3D7 erythrocytic growth, LDH absorbance, 72 h; at 2 µM; hits give high values
[5] = molecular target: Calcium-dependent protein kinase 1 (Plasmodium falciparum (isolate 3D7)) (UniProt P62344); assay: PfCDPK1 kinase inhibitors, biochemical, TCAMS library (AID 1159585; cut-off not given, nearly all actives have IC50 up to about 0.98 µM;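 further: inhibitors leave more ATP so luminescence rises with inhibition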); details: recombinant PfCDPK1, Kinase-Glo ATP depletion luminescence
[6] = molecular target: Plasmodium falciparum protein kinase 6 (PK6, PF3D7_1337100) (UniProt Q8IDW1); assay: PfPK6 kinase inhibitors, biochemical, TCAMS library (AID 1159586); details: recombinant PfPK6, Kinase-Glo ATP depletion luminescence
[7] = molecular target: Protein kinase 7 (PK7), Plasmodium falciparum 3D7 (PF3D7_0213400) (UniProt Q7YTF7); assay: inhibition of Plasmodium PK7 catalytic activity – biochemical, TCAMS antimalarial set, Kinase-Glo luminescence (AID 1159587); details: recombinant PfPK7, Kinase-Glo ATP depletion luminescence
[8] = molecular target: Calcium-dependent protein kinase 4 (Plasmodium falciparum (isolate 3D7)) (UniProt Q8IBS5); assay: PfCDPK4 kinase inhibitors, biochemical, TCAMS library (AID 1159588; cut-off not given, nearly all actives have IC50 up to about 0.91 µM); details: recombinant PfCDPK4, Kinase-Glo ATP depletion luminescence
Calcium-dependent protein kinase 4 (Plasmodium falciparum (isolate 3D7)), sequence (Q8IBS5 whole entry, looked up): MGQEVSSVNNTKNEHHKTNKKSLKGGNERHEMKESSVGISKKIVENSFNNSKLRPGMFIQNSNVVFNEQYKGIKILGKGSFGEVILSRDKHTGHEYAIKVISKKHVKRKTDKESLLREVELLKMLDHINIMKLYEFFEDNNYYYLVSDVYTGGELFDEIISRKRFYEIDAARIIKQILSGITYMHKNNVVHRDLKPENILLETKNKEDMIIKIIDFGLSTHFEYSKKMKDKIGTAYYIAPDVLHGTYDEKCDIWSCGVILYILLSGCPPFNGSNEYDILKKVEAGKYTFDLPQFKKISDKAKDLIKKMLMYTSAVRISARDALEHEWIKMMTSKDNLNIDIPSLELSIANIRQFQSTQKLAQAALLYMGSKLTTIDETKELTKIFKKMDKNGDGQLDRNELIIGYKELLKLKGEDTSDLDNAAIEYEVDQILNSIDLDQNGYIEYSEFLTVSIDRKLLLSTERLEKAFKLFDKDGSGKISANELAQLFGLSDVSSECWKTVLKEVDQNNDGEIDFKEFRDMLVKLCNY

Plasmodium falciparum protein kinase 6 (PK6, PF3D7_1337100), sequence (Q8IDW1 1-305): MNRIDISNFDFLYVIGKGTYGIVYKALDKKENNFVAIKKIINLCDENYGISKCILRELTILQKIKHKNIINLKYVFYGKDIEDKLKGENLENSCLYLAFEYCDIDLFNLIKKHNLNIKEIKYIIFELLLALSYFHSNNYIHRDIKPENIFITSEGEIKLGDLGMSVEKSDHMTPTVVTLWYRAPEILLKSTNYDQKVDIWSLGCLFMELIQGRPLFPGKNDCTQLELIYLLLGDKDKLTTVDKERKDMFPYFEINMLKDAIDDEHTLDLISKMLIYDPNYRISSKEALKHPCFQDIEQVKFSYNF
Calcium-dependent protein kinase 1 (Plasmodium falciparum (isolate 3D7)), sequence (P62344 whole entry, looked up): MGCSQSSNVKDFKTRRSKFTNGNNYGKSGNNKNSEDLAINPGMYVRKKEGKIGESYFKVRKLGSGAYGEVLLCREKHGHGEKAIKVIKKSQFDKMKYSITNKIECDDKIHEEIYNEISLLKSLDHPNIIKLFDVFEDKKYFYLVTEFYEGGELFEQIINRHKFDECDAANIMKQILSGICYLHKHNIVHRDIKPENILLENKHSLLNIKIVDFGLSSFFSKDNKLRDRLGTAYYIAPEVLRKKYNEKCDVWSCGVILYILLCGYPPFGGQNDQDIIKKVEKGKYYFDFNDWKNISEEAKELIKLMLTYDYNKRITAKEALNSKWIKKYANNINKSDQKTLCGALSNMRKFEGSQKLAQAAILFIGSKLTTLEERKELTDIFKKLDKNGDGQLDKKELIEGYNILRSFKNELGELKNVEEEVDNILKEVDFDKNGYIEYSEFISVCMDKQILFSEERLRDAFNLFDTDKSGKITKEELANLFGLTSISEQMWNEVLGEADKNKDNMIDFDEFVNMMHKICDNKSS
Protein kinase 7 (PK7), Plasmodium falciparum 3D7 (PF3D7_0213400), sequence (Q7YTF7 1-343): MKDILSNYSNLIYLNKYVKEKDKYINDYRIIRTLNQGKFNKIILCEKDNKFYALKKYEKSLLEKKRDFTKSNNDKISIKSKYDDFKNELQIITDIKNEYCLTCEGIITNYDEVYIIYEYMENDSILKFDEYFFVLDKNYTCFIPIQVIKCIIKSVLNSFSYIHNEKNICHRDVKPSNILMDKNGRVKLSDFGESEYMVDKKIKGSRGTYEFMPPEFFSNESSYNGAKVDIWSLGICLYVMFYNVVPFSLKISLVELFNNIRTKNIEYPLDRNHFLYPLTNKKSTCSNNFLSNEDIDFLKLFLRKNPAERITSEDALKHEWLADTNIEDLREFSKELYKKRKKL
L-lactate dehydrogenase (Plasmodium falciparum (isolate CDC / Honduras)), sequence (Q27743 whole entry, looked up): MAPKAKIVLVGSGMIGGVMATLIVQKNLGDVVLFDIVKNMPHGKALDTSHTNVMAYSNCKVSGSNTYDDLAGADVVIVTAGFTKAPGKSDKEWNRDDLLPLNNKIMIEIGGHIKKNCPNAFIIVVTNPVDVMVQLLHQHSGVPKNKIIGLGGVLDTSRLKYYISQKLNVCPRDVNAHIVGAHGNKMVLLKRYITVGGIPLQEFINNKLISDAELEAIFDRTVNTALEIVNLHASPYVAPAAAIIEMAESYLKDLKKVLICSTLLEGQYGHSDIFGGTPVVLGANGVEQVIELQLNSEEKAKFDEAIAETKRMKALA

| Structure (SMILES) | growth inhibition [1] | inhibition [2] | inhibition [3] [%] | growth inhibition [4] | outcome [5] | outcome [6] | outcome [7] | outcome [8] |
| --- | --- | --- | --- | --- | --- | --- | --- | --- |
| c1ccc2sc(Sc3ncnc4sccc34)nc2c1 | 100% (active) | 7% | 2 | 100% (active) | inactive | inactive | inactive | inactive |
| Cn1cnc2c(SCc3ccc(OCc4ccccc4)cc3)ncnc21 | 87% (active) | 1% | -6 | 95% (active) | inactive | inactive | inactive | inactive |
| Cc1ccccc1N1CCN(c2ccc(C(=O)NC3CC3)cn2)CC1 | 96% (active) | 14% | 0 | 96% (active) | inactive | inactive | inactive | inactive |
| COc1cc2nc(N3CCC(CNC(=O)c4ccc(-c5ccc(C(F)(F)F)cc5)cc4)CC3)nc(N)c2cc1OC | 100% (active) | 94% (active) | 3 | 100% (active) | inactive | inactive | inactive | inactive |
| CCNc1cc(C(=O)N[C@@H](Cc2ccoc2)[C@H](O)CNC(C)CCCC(C)C)cc(N2CCCCS2(=O)=O)c1 (stereo not given in full) | 68% (active) | -2% | 0 | 99% (active) | inactive | inactive | inactive | inactive |
| O=C(Nc1cccc(C(F)(F)F)c1)NC1CCN(c2ccnc3cc(Cl)ccc23)CC1 | 47% | 13% | -2 | 101% (active) | inactive | inactive | inactive | inactive |
| Oc1ccc(CN2CC[C@@H](N3CCN(CCc4ccccc4)CC3)[C@H](O)C2)cc1Cl | 77% (active) | 0% | 2 | 100% (active) | inactive | inactive | inactive | inactive |
| COc1ccc(CCN2CCC(NCc3cccc(N(C)C)c3)CC2)cc1 | 7% | 18% | 2 | 98% (active) | inactive | inactive | inactive | inactive |
| COc1ccc(NS(=O)(=O)c2cccc(C(=O)Nc3ccc(C(F)(F)F)cc3)c2)cc1N1CCN(CC(C)C)CC1 | 4% | 5% | 2 | 94% (active) | inactive | inactive | inactive | inactive |
| COc1cc2c(cc1C(F)(F)F)N(C(=O)Nc1cc(F)cc(-c3cncnc3)c1)CC2 | 52% (active) | 15% | -5 | 97% (active) | inactive | inactive | inactive | inactive |
| CC(C)c1cc(C(=O)N[C@@H](Cc2ccccc2)[C@H](O)CNC2CCCCC2)cc(N2CCCC2=O)c1 | 98% (active) | -11% | 5 | 101% (active) | inactive | inactive | inactive | inactive |
| c1ccc(-c2ccc(CNCCCNc3nc4ccccc4[nH]3)cc2)cc1 | 0% | 20% | -4 | 95% (active) | inactive | inactive | inactive | inactive |
| O=C(Nc1ccccc1)Nc1ccc(-n2ccc(C(F)(F)F)n2)cc1 | 85% (active) | 15% | -5 | 95% (active) | inactive | inactive | inactive | inactive |
| O=C(NC1CCN(CCN2CCC(c3cn(CCO)c4ccccc34)CC2)CC1)c1ccc(-c2ccc(C(F)(F)F)cc2)cc1 | 54% (active) | 30% | -1 | 98% (active) | inactive | inactive | inactive | inactive |
| COC(=O)c1cccc(CNCc2ccc(-c3ccc(-c4nc5ccccc5[nH]4)s3)cc2)c1 | 79% (active) | 20% | 4 | 100% (active) | inactive | inactive | inactive | inactive |
| COc1ccc2c(=O)c(-c3ccc(OC(F)(F)F)cc3)c(C)[nH]c2c1 | 96% (active) | 0% | -3 | 97% (active) | inactive | inactive | inactive | inactive |
| O=C(/C=C/c1ccc(Cl)c(Cl)c1)NCCCCCN1CCCN(C(=O)Nc2ccc([N+](=O)[O-])cc2)CC1 | 28% | 32% | -1 | 97% (active) | inactive | inactive | inactive | inactive |
| CCN(CC)CCN(CCN(CC)CC)c1ccc2c(c1)Sc1c(Cl)ccc(Cl)c1S2 | 94% (active) | 31% | -5 | 98% (active) | inactive | inactive | inactive | inactive |
| CCOc1cc(C(=O)NCc2cccc(C(F)(F)F)c2)ccc1-c1nc2ccc(Cl)cc2[nH]1 | 31% | 7% | -6 | 88% (active) | inactive | inactive | inactive | inactive |
| Cc1cccc(N2CCN(C3CCC(NC(=O)c4cc5ccccc5[nH]4)CC3)CC2)c1C (stereo not given) | 21% | 49% | -4 | 101% (active) | inactive | inactive | inactive | inactive |

| Structure (SMILES) | growth inhibition [1] | inhibition [2] | inhibition [3] [%] | growth inhibition [4] | outcome [5] | outcome [6] | outcome [7] | outcome [8] |
| --- | --- | --- | --- | --- | --- | --- | --- | --- |
| CC(=O)Nc1ccc(CN(Cc2cccc(OC(C)(C)C)c2)Cc2ccc3c(c2)OCCO3)cc1 | 96% (active) | -10% | 8 | 95% (active) | inactive | inactive | inactive | inactive |
| Cc1nn(-c2ccccc2)nc1C(=O)N(Cc1ccc(-c2ccc(CNCCc3ccc(S(C)(=O)=O)cc3)cn2)cc1)C(C)CN(C)C (stereo not given) | 87% (active) | 25% | -8 | 101% (active) | inactive | inactive | inactive | inactive |
| Cc1cc(=O)[nH]c(/N=C(/N)NOCCCc2ccccc2)n1 | 4% | -4% | 3 | 100% (active) | inactive | inactive | inactive | inactive |
| c1ccc(CN2CCC(NCc3ccc(-c4ccc(CNCc5cccnc5)cn4)cc3)CC2)cc1 | 13% | -1% | -5 | 97% (active) | inactive | inactive | inactive | inactive |
| Cc1nc(N)nc(N)c1OCCCOc1ccccc1Br | 96% (active) | 57% (active) | -3 | 94% (active) | inactive | inactive | inactive | inactive |
| COc1cc(NC(=O)/C=C/c2ccccc2OC(F)(F)F)cc(OCCN2CCCCC2)c1 | 6% | 25% | 0 | 96% (active) | inactive | inactive | inactive | inactive |
| CN1CCN(CCCN(Cc2cccc(-c3ccc(CNC4CCCC4)cc3)c2)C(=O)/C=C/c2ccccc2)CC1 | 96% (active) | 62% (active) | -2 | 98% (active) | inactive | inactive | inactive | inactive |
| COc1ccc(NC(=O)/C=C/c2ccccc2Cl)cc1OCCN1CCN(c2ccncc2)CC1 | 52% (active) | 7% | -2 | 101% (active) | inactive | inactive | inactive | inactive |
| COc1ccccc1C1CCN(C2CCC(NC(=O)/C=C/c3cc(C(F)(F)F)cc(C(F)(F)F)c3)CC2)CC1 (stereo not given) | 21% | 31% | -4 | 92% (active) | inactive | inactive | inactive | inactive |
| Cc1cccc(OC2CCN(c3ncc(C(=O)NCCCN4CCCC4=O)cc3Cl)CC2)c1 | 95% (active) | 7% | -2 | 96% (active) | inactive | inactive | inactive | inactive |
| COc1ccc2ncc(F)c(CCN3CC[C@H](NC(=O)c4ccc5c(n4)NC(=O)CS5)[C@H](O)C3)c2n1 | 88% (active) | 20% | 0 | 88% (active) | inactive | inactive | inactive | inactive |
| COc1cccc2c(NN=Cc3cccc([N+](=O)[O-])c3)ccnc12 | 47% | 12% | -7 | 100% (active) | inactive | inactive | inactive | inactive |
| CC(C)C[C@H](NC(=O)c1cc(-c2ccc(F)cc2)no1)C(=O)O (tested in a mixture with another compound) | 4% | 7% | -2 | 82% (active) | inactive | inactive | inactive | inactive |
| O=C(/C=C/c1ccc(Cl)c(Cl)c1)NCCCCCN1CC[C@H](NC(=O)c2sc3ccccc3c2Cl)C1 | 3% | 26% | -2 | 97% (active) | inactive | inactive | inactive | inactive |
| CCN(CC)C(=O)C1CCCN(C(=O)Nc2cc(C(F)(F)F)cc(C(F)(F)F)c2)C1 (stereo not given) | 98% (active) | 0% | -2 | 86% (active) | inactive | inactive | inactive | inactive |
| CC(=O)c1c(C)[nH]c(C(=O)Nc2ccc(-c3nc4ccc(C)cc4s3)cc2)c1C | 40% | 11% | -2 | 92% (active) | inactive | inactive | inactive | inactive |
| CCCc1cc(=O)[nH]c(-n2nc(C)cc2NC(=O)C(CC)c2ccccc2)n1 (stereo not given) | 63% (active) | 41% | -2 | 94% (active) | inactive | inactive | inactive | inactive |
| CCCN(CCC)CCCN(CCCN(CCC)CCC)c1cc(C)nc(Nc2ccc(Cl)cc2)n1 | 101% (active) | 34% | -6 | 101% (active) | inactive | inactive | inactive | inactive |
| CCOc1ccc(C(Cc2ccccc2)NC(=O)c2cccnc2)cc1OCC (stereo not given) | 98% (active) | -21% | 5 | 100% (active) | inactive | inactive | inactive | inactive |
| CN1CCN(CC(=O)Nc2cccc(-c3cccc(-c4nc5ccc(F)cc5[nH]4)c3)c2)CC1 | 98% (active) | 16% | 6 | 100% (active) | inactive | inactive | inactive | inactive |
